Our source for the potency estimated from few doses values is PMC11062922 (Nature Chemical Biology, 2023).

Read-outs that look alike come from different tables or passages of the source.

Common to all, as to design: species or system human, MV4-11 + K-562 + COLO205 + SK-N-BE2 + OVCAR-8
The subject of assay [1] is CSNK2A1;CSNK2A3. As to conditions: read-out: apparent Kd, compound concentrations: 100 nM and 1000 nM (sheet 'Samples'), n = 1.
Assay [2] relates to CSNK2A2. As to conditions: read-out: apparent Kd; compound concentrations: 100 nM and 1000 nM (sheet 'Samples'), CATDS: 0.185061390376627; n = 1.
The test system of assay [3] is FECH. As to conditions: read-out: apparent Kd; compound concentrations: 100 nM and 1000 nM (sheet 'Samples'), CATDS: 0.167574298527637; n = 1.
The test system of assay [4] is FLT3. The settings on record: read-out: apparent Kd; compound concentrations: 100 nM and 1000 nM (sheet 'Samples'), CATDS: 0.42553970171458699; n = 1.
Assay [5] has as its system NQO2. As to conditions: read-out: apparent Kd; compound concentrations: 100 nM and 1000 nM (sheet 'Samples'), CATDS: 0.179467556500614; n = 1.
Assay [6] relates to DCTPP1. As to conditions: read-out: apparent Kd; compound concentrations:100 nM and 1000 nM (sheet 'Samples'); n = 1.
Assay [7] concerns JAK2. The settings on record: read-out: apparent Kd; compound concentrations:100 nM and 1000 nM (sheet 'Samples'); n = 1.
Assay [8] has as its system MAPK14. The settings on record: read-out: apparent Kd, n = 1.
Assay [9] concerns MAPK8. As to conditions: read-out: apparent Kd; compound concentrations:100 nM and 1000 nM (sheet 'Samples'); n = 1.
Assay [10] concerns MAPK9. The settings on record: read-out: apparent Kd, n = 1.
Assay [11] deals with MAPKAPK2. The settings on record: read-out: apparent Kd, n = 1.
For assay [12], the system named is NLK. As to conditions: read-out: apparent Kd, n = 1.
Assay [13] has as its system PIP4K2C. As to conditions: read-out: apparent Kd; compound concentrations:100 nM and 1000 nM (sheet 'Samples'); n = 1.
The test system of assay [14] is GAK. As to conditions: read-out: apparent Kd, compound concentrations: 100 nM and 1000 nM (sheet 'Samples'), n = 1.
In assay [15] the test system is TTK. As to conditions: read-out: apparent Kd; compound concentrations: 100 nM and 1000 nM (sheet 'Samples'), CATDS: 0.21902937280851401; n = 1.
Assay [16] has as its system CSNK1D. As to conditions: read-out: apparent Kd, compound concentrations: 100 nM and 1000 nM (sheet 'Samples'), n = 1.
Assay [17] deals with RPS6KA1. The settings on record: read-out: apparent Kd; compound concentrations: 100 nM and 1000 nM (sheet 'Samples'), CATDS: 0.20748336668369699; n = 1.
The test system of assay [18] is CSNK1E. As to conditions: read-out: apparent Kd; compound concentrations: 100 nM and 1000 nM (sheet 'Samples'), CATDS: 7.2450949047452695E-2; n = 1.
Assay [19] concerns PKN3. The settings on record: read-out: apparent Kd; compound concentrations: 100 nM and 1000 nM (sheet 'Samples'), CATDS: 0.57773444025704901; n = 1.
Assay [20] deals with RIPK2. As to conditions: read-out: apparent Kd; compound concentrations: 100 nM and 1000 nM (sheet 'Samples'), CATDS: 0.16475470795078001; n = 1.
Assay [21] concerns SPR. The settings on record: read-out: apparent Kd; compound concentrations: 100 nM and 1000 nM (sheet 'Samples'), CATDS: 9.9495378731818698E-2; n = 1.
Assay [22] relates to TESK2. As to conditions: read-out: apparent Kd; compound concentrations: 100 nM and 1000 nM (sheet 'Samples'), CATDS: 7.5715174552883194E-2; n = 1.
In assay [23] the test system is TGFBR2. As to conditions: read-out: apparent Kd; compound concentrations: 100 nM and 1000 nM (sheet 'Samples'), CATDS: 8.5739105668182394E-2; n = 1.
The subject of assay [24] is TP53RK. As to conditions: read-out: apparent Kd; compound concentrations: 100 nM and 1000 nM (sheet 'Samples'), CATDS: 9.9453344807386698E-2; n = 1.
The subject of assay [25] is GSK3B. The settings on record: read-out: apparent Kd; compound concentrations: 100 nM and 1000 nM (sheet 'Samples'), CATDS: 7.0776673864894807E-2; n = 1.
For assay [26], the system named is MAPK10. As to conditions: read-out: apparent Kd; compound concentrations: 100 nM and 1000 nM (sheet 'Samples'), CATDS: 9.6929032938047402E-2; n = 1.
Assay [27] deals with PIK3CA. As to conditions: read-out: apparent Kd; compound concentrations: 100 nM and 1000 nM (sheet 'Samples'), CATDS: 0.21860301841360499; n = 1.
For assay [28], the system named is PRKD2. The settings on record: read-out: apparent Kd; compound concentrations: 100 nM and 1000 nM (sheet 'Samples'), CATDS: 7.4575323464079593E-2; n = 1.
Assay [29] has as its system PRKD3. As to conditions: read-out: apparent Kd; compound concentrations: 100 nM and 1000 nM (sheet 'Samples'), CATDS: 5.9438089075158997E-2; n = 1.
The test system of assay [30] is RET. As to conditions: read-out: apparent Kd; compound concentrations: 100 nM and 1000 nM (sheet 'Samples'), CATDS: 7.2475765263367006E-2; n = 1.
Setting [31] is: compound concentrations:100 nM and 1000 nM (sheet 'Samples').

Consider `O=C1N=C(NCCc2ccc(Br)cc2)S/C1=C\c1ccc2ncccc2c1` [RO4508334-000], for which the potency estimated from few doses in assay [1] (CATDS: 0.17522676424385999) was 1740 nM; in [2], 1520 nM; in assay [3], 1950 nM; in [4], 345 nM; in assay [5] it was 1640 nM.
Consider `Cl.Cn1c(=O)c(Oc2ccc(F)cc2F)cc2cnc(NC3CCS(=O)(=O)CC3)nc21` [RO3308271-001], for which the potency estimated from few doses in assay [6] is 1310 nM; in [7], 494 nM; in assay [8] (setting [31]) it was 16.5 nM; in assay [9], 922 nM; in [10] (setting [31]), 212 nM; in assay [11] (setting [31]), 13.3 nM. Besides, the values for the potency estimated from few doses in [12] (setting [31]) and in assay [13] were 1220 nM and 1310 nM, respectively.
In the case of `CNc1nc(Nc2ccc(C(=O)N3CCOCC3)cc2OC)ncc1Cl` [HG-10-102-01], the potency estimated from few doses was 2220 nM in [1] (CATDS: 0.22184782024324001); 1180 nM in assay [14] (CATDS: 0.30476726939930399); 1430 nM in [10] (compound concentrations: 100 nM and 1000 nM (sheet 'Samples'), CATDS: 0.27430209396639399); 2290 nM in [15].
Consider `Nc1nc(-c2ccccc2F)c(-c2ccnc3ccccc23)s1` [GW560459X], for which the potency estimated from few doses in assay [16] (CATDS: 0.216607074037657) was 1180 nM; in assay [8] (compound concentrations: 100 nM and 1000 nM (sheet 'Samples'), CATDS: 0.25122803409734401) it was 843 nM; in [11] (compound concentrations: 100 nM and 1000 nM (sheet 'Samples'), CATDS: 0.38711156152007697) it was 389 nM; in [17] it was 1320 nM.
As for `CN(C)CCN(C)C(=O)c1cc(-c2ccncc2)c(-c2ccc(Cl)c(O)c2)o1` [SB-710397_KCGS], the potency estimated from few doses in assay [16] (CATDS: 7.6983160773696893E-2) is 1400 nM; in [18] it was 1720 nM; in assay [8] (compound concentrations: 100 nM and 1000 nM (sheet 'Samples'), CATDS: 9.6688337398944404E-2) it was 748 nM; in [12] (compound concentrations: 100 nM and 1000 nM (sheet 'Samples'), CATDS: 9.9124712412078902E-2), 705 nM; in [19], 30.8 nM; in assay [20], 247 nM. For the same compound, the potency estimated from few doses in assay [21] was 698 nM; in assay [22], 1480 nM; in assay [23], 1020 nM; in assay [24], 699 nM.
For the compound `Cc1ccc2c(-c3ccnc(Nc4cccc(C(F)(F)F)c4)n3)c(-c3ccccc3)nn2n1` [GW829906X], the potency estimated from few doses in assay [16] (CATDS: 6.2224670805274301E-2) was 2130 nM; in [14] (CATDS: 0.103213597019934) it was 606 nM; in assay [25] it was 1440 nM; in assay [26], 688 nM; in assay [8] (compound concentrations: 100 nM and 1000 nM (sheet 'Samples'), CATDS: 8.8284377097412201E-2), 839 nM; in assay [10] (compound concentrations: 100 nM and 1000 nM (sheet 'Samples'), CATDS: 0.22651523139433999), 165 nM. Moreover, the potency estimated from few doses in [11] (compound concentrations: 100 nM and 1000 nM (sheet 'Samples'), CATDS: 6.8776353647753294E-2) is 1560 nM; in assay [12] (compound concentrations: 100 nM and 1000 nM (sheet 'Samples'), CATDS: 6.7080565702130196E-2), 1680 nM; in assay [27], 174 nM; in assay [28] it was 1250 nM; in [29], 2500 nM; in assay [30], 1350 nM.
